The nature of experiment [1]: NCI Yeast Anticancer Drug Screen. Data for the rad50 strain (AID 155).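 Further: 0% = growth of vehicle-only cultures of the same strain.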 The following applies: S. cerevisiae rad50 strain growth inhibition, stronger effect = higher value. The gist of the method:
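Vehicle-treated cultures provide the reference for the growth inhibition reported for compound-exposed, repair-deficient yeast.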

Experiment [2] can be described thus: NCI Yeast Anticancer Drug Screen. Data for the mec2-1 strain (AID 157). As to conditions: S. cerevisiae mec2-1 strain, stronger effect = higher value. The gist of the method:
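Vehicle-treated cultures served as reference for growth inhibition of compound-exposed mec2-1 yeast.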

A short description of experiment [3]: NCI Yeast Anticancer Drug Screen. Data for the sgs1 mgt1 strain (AID 161).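 Further: 0% = growth of cultures given vehicle only.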 As to conditions: S. cerevisiae sgs1 mgt1 strain, stronger effect = higher value. The gist of the method:
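Genetically altered yeast, compound exposure, growth inhibition relative to vehicle.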

Experiment [4] can be described thus: NCI Yeast Anticancer Drug Screen. Data for the cln2 rad14 strain (AID 165).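 Further: 0% = growth equal to vehicle treated cultures.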 As to conditions: S. cerevisiae cln2 rad14 strain, stronger effect = higher value. In a few lines:
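Each compound was tested on cln2 rad14 yeast. Inhibition of growth was calculated against vehicle-exposed controls.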

The nature of experiment [5]: NCI Yeast Anticancer Drug Screen. Data for the bub3 strain (AID 167). The following applies: S. cerevisiae bub3 mutant strain, stronger effect = higher value. The gist of the method:
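Mutant yeast screening strain plus compound; vehicle-treated cultures serve as the 0% inhibition reference.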

Experiment [6] is described as follows: NCI Yeast Anticancer Drug Screen. Data for the mlh1 rad18 strain (AID 175). As to conditions: S. cerevisiae mlh1 rad18 strain growth inhibition, stronger effect = higher value. The gist of the method:
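Vehicle-treated cultures served as the reference for growth inhibition in a yeast strain carrying DNA damage repair alterations exposed to each compound.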

The mark [7] stands for this setting: at 5.0 µM (retest, dose inferred, filed as 0.5).
[8] abbreviates: at 50.0 µM (retest, dose inferred, filed as 5.0).

The panel holds about 79,000 compounds, 15% with a hit somewhere; the sample as a whole holds those more often. A number with no mark means an inactive call. Active and inactive are the calls of the source. No stated cut-off is given here; in the data, active means growth inhibition above about 70%; inactive means the rest.

Turning to `CCc1cc2c(c3c1C(=O)CC3)C(C)(C)CCC2`, the growth inhibition is 1% in experiment [1] (setting [7]); 96% (active) in experiment [1] (setting [8]); 11% in experiment [1] (at 50.0 µM); 2% in experiment [2] (setting [7]); 96% (active) in experiment [2] (setting [8]); 34.6% in experiment [2] (at 50.0 µM). Also, the growth inhibition is 1% in experiment [3] (setting [7]); 97% (active) in experiment [3] (setting [8]); 6.4% in experiment [3] (at 50.0 µM); 2% in experiment [4] (setting [7]); 97% (active) in experiment [4] (setting [8]); 13.8% in experiment [4] (at 50.0 µM). Also, the growth inhibition in experiment [5] (setting [7]) is 12%; in experiment [5] (setting [8]), 97% (active); in experiment [5] (at 50.0 µM) it was 48.5%; in experiment [6] (setting [7]), -6%; in experiment [6] (setting [8]), 97% (active); in experiment [6] (at 50.0 µM), 5%.

For `CCOC(=O)C[P+](c1ccc(C)cc1)(c1ccc(C)cc1)c1ccc(C)cc1`, the growth inhibition is 39% in experiment [1] (setting [7]); 96% (active) in experiment [1] (setting [8]); 96.7% (active) in experiment [1] (at 50.0 µM); 17% in experiment [2] (setting [7]); 94% (active) in experiment [2] (setting [8]); 95.6% (active) in experiment [2] (at 50.0 µM). Moreover, the growth inhibition in experiment [3] (setting [7]) was 11%; in experiment [3] (setting [8]), 82% (active); in experiment [3] (at 50.0 µM), 95.8% (active); in experiment [4] (setting [7]), 2%; in experiment [4] (setting [8]), 82% (active); in experiment [4] (at 50.0 µM), 89.2% (active). Besides, the growth inhibition is 21% in experiment [5] (setting [7]); 88% (active) in experiment [5] (setting [8]); 91% (active) in experiment [5] (at 50.0 µM); 6% in experiment [6] (setting [7]); 93% (active) in experiment [6] (setting [8]); 93.5% (active) in experiment [6] (at 50.0 µM).

Regarding `Cc1c[n+](CC(=O)c2ccc(I)cc2)c(C)s1`, the growth inhibition in experiment [1] (setting [7]) was 0%; in experiment [1] (setting [8]), 13%; in experiment [1] (at 50.0 µM), -16.2%; in experiment [2] (setting [7]), -1%; in experiment [2] (setting [8]) it was 2%; in experiment [2] (at 50.0 µM), 4.1%. Further, the growth inhibition in experiment [3] (setting [7]) was -1%; in experiment [3] (setting [8]), 12%; in experiment [3] (at 50.0 µM), -2.85%; in experiment [4] (setting [7]), -4%; in experiment [4] (setting [8]), -5%; in experiment [4] (at 50.0 µM), 46.3%. Besides, the growth inhibition in experiment [5] (setting [7]) is -2%; in experiment [5] (setting [8]), 9%; in experiment [5] (at 50.0 µM), 1.7%; in experiment [6] (setting [7]), -2%; in experiment [6] (setting [8]), -2%; in experiment [6] (at 50.0 µM), 16.8%.

In the case of `CCC1CCCN1CCOC(=O)C(c1ccccc1)C1C=CCC1` (stereo not given), the growth inhibition in experiment [1] (setting [7]) is 31%; in experiment [1] (setting [8]) it was 51%; in experiment [1] (at 50.0 µM) it was 52.9%; in experiment [2] (setting [7]) it was 23%; in experiment [2] (setting [8]), 58%; in experiment [2] (at 50.0 µM), 33.9%. Besides, the growth inhibition was 40% in experiment [3] (setting [7]); 74% (active) in experiment [3] (setting [8]); 72% (active) in experiment [3] (at 50.0 µM); 32% in experiment [4] (setting [7]); 62% in experiment [4] (setting [8]); 62.4% in experiment [4] (at 50.0 µM). The growth inhibition in experiment [5] (setting [7]) is 40%; in experiment [5] (setting [8]), 60%; in experiment [5] (at 50.0 µM) it was 48.6%; in experiment [6] (setting [7]) it was 60%; in experiment [6] (setting [8]), 79% (active); in experiment [6] (at 50.0 µM) it was 63%.

Regarding `Clc1ccc(C2=CCN3CC=C(c4ccc(Cl)cc4)C23)cc1`, the growth inhibition was 24% in experiment [1] (setting [7]); 18% in experiment [1] (setting [8]); 99.8% (active) in experiment [1] (at 50.0 µM); 1% in experiment [2] (setting [7]); 42% in experiment [2] (setting [8]); 99.9% (active) in experiment [2] (at 50.0 µM). The growth inhibition in experiment [3] (setting [7]) is 32%; in experiment [3] (setting [8]) it was 46%; in experiment [3] (at 50.0 µM) it was 100% (active); in experiment [4] (setting [7]), 13%; in experiment [4] (setting [8]), 5%; in experiment [4] (at 50.0 µM) it was 99.6% (active). Also, the growth inhibition is 17% in experiment [5] (setting [7]); 41% in experiment [5] (setting [8]); 99.8% (active) in experiment [5] (at 50.0 µM); 18% in experiment [6] (setting [7]); 39% in experiment [6] (setting [8]); 99.8% (active) in experiment [6] (at 50.0 µM).

Turning to `COC(=O)C1=CCC[C@H]2C1(C)CCC(C)C21CC(c2ccoc2)OC1=O` (stereo not given in full), the growth inhibition in experiment [1] (setting [7]) was -8%; in experiment [1] (setting [8]), 75% (active); in experiment [1] (at 50.0 µM), 50.5%; in experiment [2] (setting [7]), 8%; in experiment [2] (setting [8]), 85% (active); in experiment [2] (at 50.0 µM), 55.6%. Besides, the growth inhibition in experiment [3] (setting [7]) is 10%; in experiment [3] (setting [8]), 90% (active); in experiment [3] (at 50.0 µM), 72.2% (active); in experiment [4] (setting [7]) it was -16%; in experiment [4] (setting [8]) it was 14%; in experiment [4] (at 50.0 µM), 28.9%. For the same compound, the growth inhibition in experiment [5] (setting [7]) is -8%; in experiment [5] (setting [8]) it was 83% (active); in experiment [5] (at 50.0 µM), 67.2%; in experiment [6] (setting [7]), 10%; in experiment [6] (setting [8]), 87% (active); in experiment [6] (at 50.0 µM), 76.2% (active).

Consider `CC(=O)Nc1ccc(/C=c2\sc3nnc(-c4cccnc4)n3c2=O)cc1`, for which the growth inhibition in experiment [1] (setting [7]) was 33%; in experiment [1] (setting [8]), 87% (active); in experiment [1] (at 50.0 µM), 89.8% (active); in experiment [2] (setting [7]), 7%; in experiment [2] (setting [8]) it was 91% (active); in experiment [2] (at 50.0 µM), 88% (active). Also, the growth inhibition in experiment [3] (setting [7]) is 6%; in experiment [3] (setting [8]), 78% (active); in experiment [3] (at 50.0 µM), 87.2% (active); in experiment [4] (setting [7]) it was -5%; in experiment [4] (setting [8]) it was 58%; in experiment [4] (at 50.0 µM), 71% (active). The growth inhibition was 8% in experiment [5] (setting [7]); 94% (active) in experiment [5] (setting [8]); 80.5% (active) in experiment [5] (at 50.0 µM); -17% in experiment [6] (setting [7]); 95% (active) in experiment [6] (setting [8]); 86.5% (active) in experiment [6] (at 50.0 µM).

In the case of `CN(C)C(=S)/N=c1\sn(C)/c(=N\C(=S)N(C)C)n1C`, the growth inhibition was -30% in experiment [1] (setting [7]); -14% in experiment [1] (setting [8]); -0.5% in experiment [1] (at 50.0 µM); -11% in experiment [2] (setting [7]); -11% in experiment [2] (setting [8]); -5.9% in experiment [2] (at 50.0 µM). For the same compound, the growth inhibition is 5% in experiment [3] (setting [7]); 7% in experiment [3] (setting [8]); -5.6% in experiment [3] (at 50.0 µM); -27% in experiment [4] (setting [7]); -36% in experiment [4] (setting [8]); -75.8% in experiment [4] (at 50.0 µM). Also, the growth inhibition in experiment [5] (setting [7]) is -13%; in experiment [5] (setting [8]) it was -17%; in experiment [5] (at 50.0 µM), 0.6%; in experiment [6] (setting [7]), -7%; in experiment [6] (setting [8]), -8%; in experiment [6] (at 50.0 µM), 19.8%.

On to `C/C(=N/NC(=O)Nc1ccc(N=Nc2ccccc2)cc1)c1ccccn1`, for which the growth inhibition in experiment [1] (setting [7]) is -15%; in experiment [1] (setting [8]), -12%; in experiment [1] (at 50.0 µM), 15.2%; in experiment [2] (setting [7]), -7%; in experiment [2] (setting [8]), -5%; in experiment [2] (at 50.0 µM), -10.9%. Besides, the growth inhibition in experiment [3] (setting [7]) is 0%; in experiment [3] (setting [8]) it was 19%; in experiment [3] (at 50.0 µM) it was 24.8%; in experiment [4] (setting [7]), 33%; in experiment [4] (setting [8]) it was -16%; in experiment [4] (at 50.0 µM), -4.4%. For the same compound, the growth inhibition in experiment [5] (setting [7]) was 3%; in experiment [5] (setting [8]) it was 43%; in experiment [5] (at 50.0 µM) it was 16.4%; in experiment [6] (setting [7]), -9%; in experiment [6] (setting [8]) it was 15%; in experiment [6] (at 50.0 µM), 28.1%.

Regarding `Cc1c2c(c(C)c3c4c(oc13)CCCC4)C=NCC2`, the growth inhibition was -4% in experiment [1] (setting [7]); 49% in experiment [1] (setting [8]); 69.7% in experiment [1] (at 50.0 µM); 3% in experiment [2] (setting [7]); 41% in experiment [2] (setting [8]); 92.8% (active) in experiment [2] (at 50.0 µM). Also, the growth inhibition in experiment [3] (setting [7]) is -7%; in experiment [3] (setting [8]), 36%; in experiment [3] (at 50.0 µM), 25%; in experiment [4] (setting [7]), -46%; in experiment [4] (setting [8]) it was 26%; in experiment [4] (at 50.0 µM), 29.2%. In addition, the growth inhibition in experiment [5] (setting [7]) was -8%; in experiment [5] (setting [8]), -78%; in experiment [5] (at 50.0 µM), 50.2%; in experiment [6] (setting [7]) it was -5%; in experiment [6] (setting [8]) it was 45%; in experiment [6] (at 50.0 µM) it was 80.1% (active).

The values are drawn from PubChem BioAssay (NCI).
